Screens from PubChem BioAssay.
Mito fusion yeast: qHTS Assay for Small Molecule Inhibitors of Mitochondrial Division or Activators of Mitochondrial Fusion; S. cerevisiae fusion-defective mutant growth rescue, CellTiterGlo 48 h; Potency, µM (highest dose often 46.1 µM), inactives show at the highest dose growth rescue (activation), most hits filed as activators; hit rate 0.23% among 320,000; AID 485298, 2010; also: % of control where 0% means no effect; nearly all actives have a fitted effect of over 45% in size
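Yeast fusion mutant, YPEG (non-fermentable carbon), compound, 48 h at 37C non-permissive; CellTiterGlo added, 10 min RT, luminescence read. Rescued growth = division inhibition.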
FUS yeast rescue: qHTS for Suppressors of FUS Proteinopathy: Primary screen using FUS-linked yeast assay; S. cerevisiae FUS-expressing, growth rescue, OD600, 24 h; Potency, µM (series often up to 76.6 µM), hits mostly activators; hit rate 0.24% among 390,000;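 also: plate controls were DMSO vehicle for no effect and reference control for full effect; nearly all actives have a fitted effect of over 55% in size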
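Yeast expressing FUS under galactose induction, OD 0.005 in 2% galactose medium; compounds in a dilution series, 24 h at 30C. Growth rescue by absorbance at 600 nm; CP55940 positive control, DMSO negative.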
aSyn yeast inh: qHTS of alpha-syn Inhibitors | Yeast expressing alpha-synuclein, growth rescue, BacTiter-Glo, 24 h | Potency, µM (doses to about 46.1 µM), for the others: at the top dose growth rescue (activation), actives largely listed as activators | hit rate 0.14% among 370,000; also: % of control where 0% means no effect; nearly all actives have a fitted effect of over 65% in size
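Rescue of yeast growth: cells expressing toxic alpha-synuclein, induced in galactose at OD600 0.02, incubated with compound 24 h at 30 C. ATP luminescence quantified growth; inhibitors of toxicity appear as activators.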
TDP43 rescue: qHTS of TDP-43 Inhibitors. TDP-43 expressing yeast growth rescue, BacTiter-Glo, 24 h. Potency, µM (top dose mostly 46.1 µM), for the others: top-dose growth rescue (activation), actives largely listed as activators. hit rate 1.8% among 410,000; also: % of control where 0% means no effect; nearly all actives have a fitted effect of over 50% in size
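Galactose-induced TDP-43 yeast, OD600=0.02, compound pinned; 24 hr, 30 deg C; BacTiter-Glo luminescence for growth. Inhibitors of TDP-43 toxicity read as activators.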
AT treatment: qHTS Assay for Identifying a Potential Treatment of Ataxia-Telangiectasia; F2112 A-T fibroblasts, KAP-1 phosphorylation AlphaLISA; neocarzinostatin DNA damage 30 min before lysis; Potency, µM (doses to about 57.5 µM), for the others: top-dose activation, actives largely listed as activators; hit rate 0.19% among 320,000; AID 485349, 2010; also: % of control where 0% means no effect; nearly all actives have a fitted effect of over 45% in size
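hTERT-immortalized A-T patient fibroblasts (F2112), 500 cells/well in OPTI-MEM, 1% FBS, got compounds for 60 min, then NCS for 30 min at 37C. Lysates were then assayed for phospho-KAP-1 by AlphaLISA (anti-pKAP1 donor, anti-KAP1 acceptor beads), 6 hr at 25C.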
Abeta yeast res: qHTS for compounds that reverse cellular toxicity of Amyloid beta (A-beta) peptide in yeast: Primary Screen; yeast expressing A-beta42, growth rescue, OD600, 48 h; response scale: 0% DMSO, 100% iron-clioquinol control; Potency, µM (series often up to 46.1 µM), usual class: activators; hit rate 0.063% among 410,000; also: nearly all actives have a fitted effect of over 55% in size
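Growth rescue measured by 600 nm absorbance after 48 h yeast culture at 30 C with compound. Values normalized between DMSO and an equimolar ferric chloride plus clioquinol control.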
Numbers without * were called inactive; i = inactive; ? = inconclusive; · = no result given; [ ] = dose if it differs, or a comment. Shown are actives, neighbours in structure and some others; about 2.4% of the full set was active somewhere. Calls follow the shape of the dose curve; as a rule, active = well fitted curve in the direction sought with a large enough effect; inconclusive = small, poorly fitted or top-dose-only effect, or another doubt; inactive = no such curve, though single readings can be large; an effect the other way counts as inactive or inconclusive. Potency is read from the fitted curve at half-maximal effect.

SMILES | Mito fusion yeast | FUS yeast rescue | aSyn yeast inh | TDP43 rescue | AT treatment | Abeta yeast res
CCOc1ccc(CNC(=O)CSc2nnc(C)c3c(C)n(-c4ccc(Cl)cc4)nc23)cc1 | · | i | · | 6% | · | i
Cc1ccccc1S(=O)(=O)NC(=O)C1(C)CCN1C(=O)C1(c2ccc(Cl)cc2)CCC1 (stereo not drawn) | · | ? | -23% | 25µM* | · | i
CCCCc1c(-c2cccc(F)c2)ncn1CCc1ccccc1OC | · | i | 5% | 0% | · | i
COc1ccc(C2C(C(=O)Nc3ccc(F)cc3)CCC(=O)N2c2ccc(OC)cc2)cc1 (stereo not drawn) | · | i | · | · | · | ·
Cc1ccccc1-n1c(-c2csc3ccccc23)n[nH]c1=S | -8% | i | 4% | 20µM* | -9% | i
Cc1ccccc1OCC(=O)Nc1nc(-c2ccncc2)cs1 | 11% | · | -3% | 27% | 16% | i
COC(=O)C1CN(Cc2cn(Cc3ccc(OC)cc3)nn2)CCS(=O)(=O)N1Cc1ccccc1 (stereo not drawn) | · | i | · | · | · | ·
COc1cc(NC(=O)c2cc(-c3cc(F)ccc3OC(C)C)n[nH]2)cc(OC)c1OC | · | i | 6% | 0% | · | i
CC(=O)Oc1ccc(-c2nc3cc(Cl)ccc3c(=O)o2)cc1 | 1% | i | 0% | 4µM* | 10% | i
CCOC(=O)N1CCN(S(=O)(=O)c2ccc(C(=O)NNc3nc4cc(C)cc(C)c4s3)cc2)CC1 | -2% | i | 2% | 5.6µM* | -29% | i
O=C(CSc1ccc2ccccc2n1)N1CCC(c2noc3ccc(F)cc23)CC1 | 20µM* | i | 13% | -18% | -4% | i
O=C(C[C@H]1C/C=C\C[C@H](Cc2ccc(F)cc2)C(=O)O[C@@H](c2ccccc2)CNC1=O)N[C@H](CO)Cc1ccccc1 | · | 28µM* | 1% | 10% | -3% | i
CC(=O)N1CCc2cc(S(=O)(=O)NC(Cc3ccccc3)C(=O)NCc3ccccc3)ccc21 (stereo not drawn) | · | i | · | 12% | · | i
N#C/C(=C/c1cccnc1)c1ccccc1 | -3% | i | 12% | ? | -8% | i
Cc1ccccc1C(=O)NCCCCc1ccccc1 | -2% | i | -6% | -1% | 7% | i
COc1ccc(-c2nc(CN3CCC(C(=O)NCc4ccc(F)cc4)CC3)c(C)o2)cc1OC | · | i | · | 2% | · | i
Cc1cc2occ(CC(=O)N(C)CC(=O)Nc3c(C)cccc3C)c2cc1C | 1% | i | 9% | 26% | -6% | i
O=C(O)C1C2C=CC(C3CC23)C1C(=O)O (stereo not drawn) | -1% | i | 7% | 14µM* | 0% | i
CCSc1nc2ccccc2n1Cc1ccccc1F | 1% | i | -11% | 14µM* | 0% | i
COc1ccc(C(=O)N2CCC(c3nc(-c4ccc(S(=O)(=O)N5CCCC5)cc4)no3)CC2)cc1 | · | i | · | 25% | · | i
C=C1C(=O)[C@]23C[C@H]1CCC2[C@]1(C)CCC[C@@](C)(C(=O)O)C1C[C@@H]3O (stereo partly drawn) | · | i | ? | ? | · | i
CCc1cc(C(=O)N2CCN(c3ccccc3OC)CC2)sc1C | 15% | i | 3% | 13µM* | 1% | i
COc1ccc(C2c3ccc4ccccc4c3Oc3ncn(CCCO)c(=N)c32)cc1OC (stereo not drawn) | -3% | i | 9% | -4% | 40µM* | i
O=C(CSc1ccccc1Cl)N1CCC(c2nc3ccccc3s2)CC1 | 5% | i | ? | ? | 6% | i
CCCOC(=O)c1cccc(Nc2nc(CCC)cc(=O)[nH]2)c1 | · | ? | · | 18µM* | · | i
SMILES | Mito fusion yeast | FUS yeast rescue | aSyn yeast inh | TDP43 rescue | AT treatment | Abeta yeast res
COc1ccc(C#Cc2ccc3c(=O)c4ccccc4n(C)c3c2)cc1 | -1% | i | -6% | ? | 24% | i
O=C(c1cccs1)N1N=C(c2ccccc2)CC1c1ccccc1 (stereo not drawn) | ? | i | -5% | -26% | 13% | i
CCc1ccc(NC(=O)CSc2nccn2-c2cccc(C)c2C)cc1 | · | i | ? | 32µM* | · | i
Cn1c(CO)c(-c2ccccc2)c2cc([N+](=O)[O-])ccc21 | 1% | i | -5% | 14µM* | 10% | i
CCN(CC)CCCNc1sc(S(=O)(=O)c2ccccc2)nc1S(=O)(=O)c1ccc(Cl)cc1 | · | i | · | 25% | · | i
O=C(Nc1ccc(Cl)cc1)c1csc(-c2ccccc2)n1 | 16% | i | 0% | -5% | 18µM* | i
O=C(NCC(c1ccco1)S(=O)(=O)c1cccs1)c1ccccc1F (stereo not drawn) | · | i | · | 21% | · | i
COc1ccc(C(C(=O)N(C)C2CCCC2)N(Cc2ccc(F)cc2)C(=O)c2cc(C)on2)cc1OC (stereo not drawn) | · | i | · | · | · | ·
COc1ccc(-c2cc(=O)oc3c(C)c(OC(C)C(C)=O)ccc23)cc1 (stereo not drawn) | 22µM* | i | -12% | 21% | 20% | i
COC(=O)c1cccc(CN2C(=O)SC(Nc3ccc(Cl)cc3)C2=O)c1 (stereo not drawn) | · | i | · | 16µM* | · | i
Cc1cc(C)n(CC(O)Cn2c3ccccc3c3ccccc32)n1 (stereo not drawn) | 16µM* | i | 11% | ? | 24% | i
COc1ccc(Br)cc1/C=C/C(=O)Nc1ccc2ccccc2c1 | ? | i | -11% | 7% | 0% | i
O=C(CNc1ccccc1-c1ccccc1)NCc1ccccc1 | ? | · | 6% | 20µM* | 11% | i
Fc1cccc(NC(=S)N2CCc3ccccc32)c1 | 4% | i | 1% | 14µM* | 19% | ?
COc1ccc(Br)cc1/C=C/C(=O)Nc1ccc(C)cc1 | ? | i | -16% | 16µM* | -4% | i
CCOc1ccc(CCNC(=O)c2cccc(-n3c(C)nc4cccnc43)c2C)cc1 | · | i | · | 2% | · | i
CC1=C(C(=O)Nc2cccnc2)C(c2ccccc2)n2nc(SCc3ccccc3Cl)nc2N1 (stereo not drawn) | · | i | · | 0% | · | i
Cc1cccc(NC(=O)C2CCCN(c3nnc(-n4cccc4)s3)C2)c1C (stereo not drawn) | · | i | · | · | · | ·
O=C1OC(/C(=C\Nc2ccc(F)cc2F)[N+](=O)[O-])c2ccccc21 (stereo not drawn) | 20% | i | 18µM* | ? | 19% | i
O=C(c1cccc(F)c1)N1CCC(c2nc3ccccc3s2)CC1 | -11% | i | 4% | 13µM* | 2% | i
Cc1cc(SCC(=O)N(C)C2CCCCC2)nc2ccccc12 | · | i | 0% | 18µM* | 10% | i
O=C(NNC(=O)c1ccccn1)c1ccc(OC(F)F)cc1 | · | i | ? | 32µM* | -1% | i
